Measured values from PubChem BioAssay AID687011 (National Center for Advancing Translational Sciences (NCATS), 2013).
Calls of active or inactive are those of the source.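 The calls were made as follows: active = significant body weight gain in treated spinal muscular atrophy model mice compared with vehicle-treated controls; inactive = no significant body weight gain.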

Assay: Extended Characterization of SMN2 Inhibitors: Body Weight Studies
Conditions: SMNdelta7 SMA mice, 50 mg/kg ip
From the text: Spinal muscular atrophy (SMA) is caused by insufficient levels of the survival motor neuron protein SMN. The SMN locus on chromosome 5q13 contains two inverted copies of SMN called SMN1 and SMN2 which are 99% identical at the amino acid level. SMN1 is a fully functional protein and SMN2 skips exon 7 90% of the time. Skipping of exon 7 produces non-functional protein product. 10% of the SMN2 protein includes exon 7 and is fully functional. In the SMA disease state, mutations in the SMN1 locus are the cause of the disease state. Because only 10% of SMN2 is of the fully functional form, it is not sufficient to overcome the deficiency produced by the loss of the SMN1 product. A therapy that either increase the amount of SMN2 product made or to increase the inclusion of exon 7 has been proposed for the treatment of SMA. We have previously filed a probe report and have now done further SAR and further characterized the resulting compounds in mice studies. Here we tested the new compound to see if there was an improval in body weight when administered to SMNdelta7 SMA mice. NIH Chemical Genomics Center [NCGC] NIH Molecular Libraries Probe Production centers Network [MLPCN] MLPCN Grant: R03 MH084179 Assay Submitter (PI): Elliot Androphy […]

Structure (SMILES)	outcome
O=C(O)C1CCN(c2ncc(-c3ccc4c(c3)OCCCO4)s2)CC1	active; yes
